Bioassay records from PubChem.
NPR2 activator: GC-B (human) receptor activation; HEK293-GC-B cells, CNP EC30, cGMP TR-FRET; 0% at EC30 CNP, 100% saturating CNP; activation, % at 10 µM; actives 0.11% (n = 370,000); AID 1920062;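 active = activation at 10 µM reaching about 35% in either raw or pattern-adjusted values, limit read from the data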
bovine MsrA act: activates bovine MsrA enzyme; purified bovine MsrA, absorbance read-out; activation, % at 10.6 µM; actives 0.3% (n = 360,000); in the data active = activation above about 7.5%;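 also: 0% = vehicle and 100% = reference activator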
NPR1 activator: GC-A (human) enzyme activation | P16066 | AID 1671463 | actives 0.14% (n = 370,000) | HEK293 GC-A cells, cGMP TR-FRET, EC30 ANP; 0% at EC30 ANP, 100% saturating ANP | activation, % at 10 µM; in the data active = activation above about 40%
Target sequence (P16066 whole entry, looked up): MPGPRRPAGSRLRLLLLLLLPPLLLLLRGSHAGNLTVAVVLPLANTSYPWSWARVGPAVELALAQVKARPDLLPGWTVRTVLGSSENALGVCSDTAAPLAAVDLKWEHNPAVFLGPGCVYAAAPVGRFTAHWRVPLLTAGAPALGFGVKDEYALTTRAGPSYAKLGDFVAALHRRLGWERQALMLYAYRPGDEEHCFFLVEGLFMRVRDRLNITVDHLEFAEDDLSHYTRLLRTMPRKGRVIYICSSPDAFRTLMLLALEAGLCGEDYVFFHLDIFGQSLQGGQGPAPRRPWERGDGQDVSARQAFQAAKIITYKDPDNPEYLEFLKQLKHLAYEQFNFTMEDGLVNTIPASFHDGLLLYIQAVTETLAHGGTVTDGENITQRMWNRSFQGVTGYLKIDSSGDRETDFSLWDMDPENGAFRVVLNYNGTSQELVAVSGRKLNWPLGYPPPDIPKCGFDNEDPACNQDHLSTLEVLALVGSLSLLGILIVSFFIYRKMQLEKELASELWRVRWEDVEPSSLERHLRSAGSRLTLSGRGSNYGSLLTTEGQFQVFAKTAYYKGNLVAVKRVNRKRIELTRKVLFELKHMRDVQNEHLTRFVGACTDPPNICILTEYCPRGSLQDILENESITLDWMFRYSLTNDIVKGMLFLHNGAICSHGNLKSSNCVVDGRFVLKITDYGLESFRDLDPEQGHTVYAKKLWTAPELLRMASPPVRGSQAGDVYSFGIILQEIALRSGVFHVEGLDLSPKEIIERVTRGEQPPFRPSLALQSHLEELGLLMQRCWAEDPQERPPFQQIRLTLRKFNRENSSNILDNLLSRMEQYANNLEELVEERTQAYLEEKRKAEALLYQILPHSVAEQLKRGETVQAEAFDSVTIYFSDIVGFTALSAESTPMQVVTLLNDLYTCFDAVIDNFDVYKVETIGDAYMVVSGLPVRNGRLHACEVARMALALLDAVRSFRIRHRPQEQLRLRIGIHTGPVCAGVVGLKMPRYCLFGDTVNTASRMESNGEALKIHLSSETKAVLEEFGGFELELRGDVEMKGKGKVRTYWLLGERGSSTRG
MsrA inh: bovine MsrA inhibition | purified bovine MsrA, absorbance read-out | inhibition, % at 15.5 µM | actives 0.75% (n = 360,000) | AID 651718; in the data active = inhibition above about 4.5%;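 also: 0% = vehicle wells with enzyme and 100% = reference inhibitor wells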
Starred values were filed as active, the others as inactive. Compounds with a hit are over-represented: about 1.2% of the library has one in this group of screens.

For COC(=O)c1c(NC(=O)c2cccs2)sc2c1CCC(C)C2 (configuration not stated) the results were NPR2 activator -6.1, bovine MsrA act 8.3*, NPR1 activator -3.0 and MsrA inh -0.2.
Screening Cc1ccnc(Nc2nc(-c3c(C)nc4sccn34)cs2)c1 returned NPR2 activator 36.7*, bovine MsrA act -2.9, NPR1 activator 32.0 and MsrA inh 2.4.
Screening NC(=O)C1CCN(C(=S)c2ccc(-c3ccc(Br)cc3)o2)CC1 returned NPR2 activator 47.3*, bovine MsrA act -3.5, NPR1 activator 44.8* and MsrA inh 3.4.
`COc1ccc(/C=N/NC(=S)NC2CCS(=O)(=O)C2)cc1OC` (configuration not stated) gave NPR2 activator 3.2, bovine MsrA act -5.7, NPR1 activator 8.2 and MsrA inh 6.0*.
`C=CCn1c(SCC(=O)Nc2ccccc2OCC)nnc1-c1ccc(C(C)(C)C)cc1` gave NPR2 activator 4.8 and NPR1 activator -2.2.
COC(=O)[C@]12C[C@H](CC(=O)N3CCN(C(=O)C4CC4)CC3)C(=O)N(Cc3ccc4c(c3)OCO4)C1=C[C@H](C(C)C)O[C@@H]2C1CC1 was read as NPR2 activator 1.5 and NPR1 activator 1.2.
Screening COc1ccc(CNC(=O)c2cc(-c3ccco3)on2)cc1 returned NPR2 activator -2.1, bovine MsrA act 21.9*, NPR1 activator 0.6 and MsrA inh 0.9.
Screening Cc1ccc(C(=O)C2CCN(CC(=O)NC(C)C)CC2)cc1 returned NPR2 activator 0.2 and NPR1 activator 2.9.
Brc1ccc(Cn2c(-c3cncs3)nc3ccccc32)cc1 was read as NPR2 activator 5.2, bovine MsrA act -5.0, NPR1 activator 53.2* and MsrA inh 0.5.
For COC(=O)[C@H]1C[C@@]2(Oc3ccc(Br)cc3)c3ccccc3N(C(=O)OC(C)(C)C)[C@H]2N1C(=O)OC(C)(C)C the results were NPR2 activator -18.9 and NPR1 activator -20.9.
For Cc1cc(Br)c2nc3c(c(C(=O)O)c2c1)CCCCC3 the results were NPR2 activator 17.6, bovine MsrA act -10.5, NPR1 activator 64.2* and MsrA inh 0.3.
For C=CCNC(=S)Nc1sc2c(c1C(=O)OCC)CC(C)(CC)OC2 (configuration not stated) the results were NPR2 activator -4.1, bovine MsrA act 2.6, NPR1 activator -3.6 and MsrA inh 4.6*.
`COC(=O)c1ccc(/C=N/Nc2nc3ccccc3[nH]2)cc1` gave NPR2 activator 2.4, bovine MsrA act -3.2, NPR1 activator -5.9 and MsrA inh 1.8.
`CN(C)c1ccc(/C=C(/NC(=O)c2ccccc2)C(=O)N/N=C/c2ccc([N+](=O)[O-])c(O)c2)cc1` gave NPR2 activator -10.1, bovine MsrA act -6.9, NPR1 activator -8.3 and MsrA inh 3.9.
Screening CCn1c(C)cc(/C=C2\NC(=O)N(Cc3ccc(Cl)cc3)C2=O)c1C returned NPR2 activator 49.0*, bovine MsrA act -11.2, NPR1 activator 18.9 and MsrA inh 2.4.
`O=C1CCC[C@H]2C[C@H](NCc3cccc(Cl)c3)CC[C@]23CCCN13` gave NPR2 activator -2.5 and NPR1 activator 0.2.
Cc1nn(-c2ccccc2)c(N2CCCC2)c1/C=N/NC(=O)c1cc(-c2ccccc2)nc2ccccc12 was read as NPR2 activator 3.4, bovine MsrA act -4.7, NPR1 activator -4.9 and MsrA inh 4.6*.
COc1ccc(OC)c(/C=N/N=C(\N)c2nonc2N)c1 was read as NPR2 activator 3.9, bovine MsrA act -2.1, NPR1 activator -6.3 and MsrA inh 1.7.
COC(=O)C1=C(C)N(Cc2ccc(C(F)(F)F)cc2)C(=NCc2ccccc2)NC1c1cccc(Cl)c1 (configuration not stated) was read as NPR2 activator -25.2, NPR1 activator -21.6 and MsrA inh -2.1.
`COc1ccc(-c2cc(C(F)(F)F)nc(SCC(=O)NCc3cnn(C)c3C)n2)cc1OC` gave NPR2 activator 3.1, bovine MsrA act -5.3, NPR1 activator 15.3 and MsrA inh 2.2.
Screening Nc1nc2c(nc(Br)n2[C@@H]2O[C@@H]3COP(=O)(O)O[C@H]3[C@H]2O)c(=O)[nH]1 returned NPR2 activator 114.0*, bovine MsrA act -5.7, NPR1 activator 116.2* and MsrA inh -1.4.
`CC1CCN(c2ccc(C(=O)O)cc2NS(=O)(=O)c2ccccc2[N+](=O)[O-])CC1` gave NPR2 activator -4.4 and NPR1 activator -0.4.
Cc1cccc(-n2c(SCC(=O)O)nc3sc4c(c3c2=O)CCCC4)c1 was read as NPR2 activator 45.5*, bovine MsrA act 1.2, NPR1 activator -0.9 and MsrA inh 0.0.
For Cc1ccc(-n2c(SCC(=O)O)nc3c(sc(=S)n3-c3ccc(C)c(C)c3)c2=O)cc1 the results were NPR2 activator 4.9, bovine MsrA act -3.0, NPR1 activator 1.9 and MsrA inh 3.0.
c1coc(-c2nc3c4ccccc4ccn3c2Cc2ccsc2)c1 was read as NPR2 activator -3.3, NPR1 activator -3.6 and MsrA inh 0.3.
`COc1ccc(OC)c(NC(=S)NCCN2CCOCC2)c1` gave NPR2 activator 0.2, bovine MsrA act -1.0, NPR1 activator 0.4 and MsrA inh 0.4.
`Cc1ccc(C(=O)Nc2ccc([N+](=O)[O-])cn2)o1` gave NPR2 activator 4.4, bovine MsrA act -2.9, NPR1 activator 0.1 and MsrA inh 4.6*.
O=C(Nc1ccc(Br)cc1)OC1CC2CC1[C@H]1CCCCN1C2 (some centres not stated) was read as NPR2 activator -4.9 and NPR1 activator -3.4.
For Cc1ccccc1CS(=O)(=O)c1ncc(Cl)c(C(=O)Nc2ccc(F)cc2)n1 the results were NPR2 activator 9.9, bovine MsrA act -8.6, NPR1 activator 42.0* and MsrA inh 2.4.
O=C1/C(=C/c2cccnc2)N=C2CCCCCN12 was read as NPR2 activator -2.0, bovine MsrA act -3.7, NPR1 activator -0.8 and MsrA inh 4.6*.
Screening Cc1ccccc1C1C(C#N)=C2N=C(N)c3ccccc3N2C2=C1C(=O)CCC2 (configuration not stated) returned NPR2 activator 38.2*, bovine MsrA act 0.5, NPR1 activator 28.1 and MsrA inh 0.6.
`O=C(CC1S/C(=N/N=C/C=C/c2ccccc2)NC1=O)Nc1ccc(Cl)c(Cl)c1` (configuration not stated) gave NPR2 activator 0.5, bovine MsrA act -2.1, NPR1 activator -5.8 and MsrA inh 0.2.
`CC1(C(=O)NCc2ccccc2)CN(S(C)(=O)=O)CC(=O)N1Cc1ccco1` (configuration not stated) gave NPR2 activator 1.1, NPR1 activator 2.8 and MsrA inh -1.3.
`CCc1ccc2nc3c(c(C(=O)O)c2c1)CCC3` gave NPR2 activator 1.5, bovine MsrA act -0.9, NPR1 activator -0.1 and MsrA inh -0.1.
CC(=O)c1cccc(NC(=O)c2cnn3c(C)cc(C)nc23)c1 was read as NPR2 activator -1.4 and NPR1 activator 7.3.
Screening COc1ccc(/C=N/NC(=O)c2nnn(-c3nonc3N)c2-c2cccs2)cc1OC returned NPR2 activator -5.2, bovine MsrA act -3.0, NPR1 activator 2.2 and MsrA inh 4.6*.
Screening O=c1n(Cc2ccc(Cl)cc2)c2sc3c(c2c2ncnn12)CCCC3 returned NPR2 activator 48.7*, bovine MsrA act -5.2, NPR1 activator 34.4 and MsrA inh -0.5.
